Test results: PubChem BioAssay (NCATS)
Records with an inconclusive call do not appear. Entries that show only a call come without a potency. A number with no mark means an inactive call. Active and inactive are the calls of the source. Calls follow the shape of the dose curve; as a rule, active = well fitted cell-killing curve with a large enough effect; inconclusive = small, poorly fitted or top-dose-only effect, or effect the other way; inactive = flat fitted curve, though single readings scatter.

What follows are molecules tested on Tov-21-G (assay: Primary qHTS to identify gynecologic anti-cancer compounds using libraries of approved drugs and bioactive compounds (AID 1345084; also: nearly all actives have a fitted effect of over 55% in size)). Settings: Gynecologic cancer cell panel viability, ATPlite luminescence, 48 h; series mostly up to 57.5 µM.
Method in brief: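 Five-concentration response, 48 h; readout is ATP-driven luciferase luminescence.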
`COc1ccc2c(c1O)OC[C@H]1c3ccc(O)cc3O[C@@H]21` was tested, and the Potency was “inactive”. With `Cc1c(CN(C)C(=O)/C=C/c2cnc3c(c2)CCC(=O)N3)oc2ccccc12` the Potency was “inactive”. For `COC1=CC(=O)C[C@@H](C)[C@]12Oc1cc(OC)cc(OC)c1C2=O`, the Potency was “inactive”. For `CC1CCC2(C(=O)OC3OC(CO)C(O)C(O)C3O)CCC3(C)C(=CCC4C5(C)CC(O)C(O)C(C)(C(=O)O)C5CCC43C)C2C1(C)O` (stereo not given), the Potency was “inactive”. `CC1CCC2C(C)(C)CC(C)(CO)C2(O)C1C(=O)O` (stereo not given) was tested, and the Potency was “inactive”. With `O=c1c2ccccc2nc2n1CCC2O` (stereo not given) the Potency was “inactive”. For `CC(C)(O)c1ccc2c(c1)C(=O)CC1[C@](C)(CO)CCC[C@]21C` (stereo not given in full), the Potency was “inactive”. In the case of `CC1CCC2C(C)(C)C(O)CCC2(C)C12Cc1c(O)cc3c(c1O2)C(N)=NC3` (stereo not given), the Potency is reported as “inactive”. For `C=CC1(C)CC(O)C2(CCC3C(C)(C(=O)O)CCCC3(C)C2=O)C1` (stereo not given), the Potency was “inactive”. Work on `CC1(C)CC2C3=CCC4C5(C)CCC(OC6OC(CO)C(O)C(OC7OC(CO)C(O)C(OC8OC(CO)C(O)C(OC9OC(COC%10OC(CO)C(O)C(O)C%10O)C(O)C(O)C9O)C8O)C7O)C6O)C(C)(C)C5CCC4(C)C3(C)CCC2(C(=O)O)CC1O` (stereo not given) yielded an activity change, negative = cytotoxicity of -2.7% [at 6.55 µM]. In the case of `CC1CCC2(C)C(CC(O)C(O)C23CO3)C1(C)CCC1=CC(=O)OC1O` (stereo not given), the Potency is reported as “inactive”. For `COC1C=C([C@@H]2CC=C3[C@@]4(C)C(CC[C@]32C)[C@@]2(C)C=CC(=O)C(C)(C)C2C[C@H]4OC(C)=O)C(=O)O1` (stereo not given in full), the Potency was “inactive”. `CCNC(=O)[C@H]1O[C@H](n2cnc3c(NCC(c4ccccc4)c4ccccc4)nc(C(=O)NCCNC(=O)NC4CCN(c5ccccn5)CC4)nc32)[C@H](O)[C@@H]1O` was tested, and the Potency was “inactive”. `C[C@@H]1O[C@@H](O[C@H]2[C@H](OC(=O)[C@]34CCC(C)(C)C[C@H]3C3=CCC5[C@@]6(C)CC[C@H](O[C@@H]7O[C@H](CO[C@@H]8OC[C@H](O)[C@H](O)[C@H]8O)[C@@H](O)[C@H](O)[C@H]7O)C(C)(C)C6CC[C@@]5(C)[C@]3(C)C[C@H]4O)OC[C@@H](O)[C@@H]2O)[C@H](O)[C@H](O)[C@H]1O[C@@H]1OC[C@H](O)[C@H](O[C@@H]2OC[C@@H](O)[C@H](O)[C@H]2O)[C@H]1O` (stereo not given in full) showed an activity change, negative = cytotoxicity of -9.88% [at 6.55 µM]. With `COC(=O)C1=CO[C@@H](O[C@@H]2O[C@H](CO)[C@@H](O)[C@H](O)[C@H]2O)[C@@H]2[C@@H](C)[C@@H](O)C[C@H]12` the Potency was “inactive”. In the case of `COc1c(C(CC(C)C)OC(C)=O)ccc(Oc2c(O)cc(C)cc2/C=C/C(C)=O)c1C(=O)O` (stereo not given), the Potency is reported as “inactive”. In the case of `CC1(C)CCC2(C(=O)OC3OC(COC4OC(CO)C(O)C(O)C4O)C(O)C(O)C3O)CCC3(C)C(=CCC4C5(C)CCC(O)C(C)(C(=O)O)C5CCC43C)C2C1O` (stereo not given), the activity change, negative = cytotoxicity is reported as 0.669% [at 11.6 µM]. For `C[C@]12CCC[C@](C)(C(=O)O)C1CCC13C=C(CO)C(CCC12)C3` (stereo not given in full), the Potency was “inactive”. `COc1cc(C2Oc3c(OC)cc(CCCO[C@@H]4O[C@H](CO)[C@@H](O)[C@H](O)[C@H]4O)cc3C2CO)ccc1O` (stereo not given in full) was tested, and the Potency was “inactive”. With `CC1(C)CC[C@]2(C(=O)O[C@@H]3O[C@H](CO)[C@@H](O)[C@H](O)[C@H]3O)CC[C@]3(C)C(=CCC4[C@@]5(C)C[C@@H](O)[C@H](O)C(CO)(CO)C5CC[C@]43C)C2[C@@H]1O` (stereo not given in full) the Potency was “inactive”. With `C[C@@H]1O[C@@H](O[C@H]2[C@H](OC(C#N)c3ccc(O)cc3)O[C@H](CO)[C@@H](O)[C@@H]2O)[C@H](O)[C@H](O)[C@H]1O` (stereo not given in full) the Potency was “inactive”. In the case of `C=C1CC[C@@H]2[C@](C)(CO[C@@H]3O[C@H](CO)[C@@H](O)[C@H](O)[C@H]3O)CCC[C@@]2(C)[C@@H]1CCC1=CCOC1=O`, the Potency is reported as “inactive”. For `C=CC1(C)CC(OC(=O)C(=C)C(O)COC(C)=O)C(C(=C)C(=O)OC)C(O)C1C(=C)CO` (stereo not given), the Potency was “inactive”. With `COC(=O)[C@@]1(O)C=CC[C@@H]2[C@@]3(C)C[C@@H](c4ccoc4)OC(=O)[C@H]3CC[C@]21C` the Potency was “inactive”. In the case of `CC(C)(O)C1CC=C(C(=O)OCC2OC(Oc3c(O)cc(C(=O)O)cc3O)C(O)C(O)C2O)CC1` (stereo not given), the Potency is reported as “inactive”. With `OCCc1ccc(O[C@@H]2O[C@H](CO)[C@@H](O)[C@H](O)[C@H]2O)c(O)c1` the Potency was “inactive”. In the case of `C[C@@H]1CC[C@]2(C)C(C[C@@H](O)[C@H](O)[C@]23CO3)[C@@]1(C)CCc1ccoc1` (stereo not given in full), the Potency is reported as “inactive”. `COC1(CC(C)C)NC(=O)C(O)(Cc2ccccc2)NC1=O` (stereo not given) was tested, and the Potency was “inactive”. `O=C1CC(c2ccc([N+](=O)[O-])cc2)=NN1c1ccccc1` was tested, and the Potency was “inactive”. With `CC(C)C(=O)c1cn(CC(=O)COc2ccc(Oc3ccccc3)cc2)c2ccc(C(=O)O)cc12` the Potency was “inactive”. `NC(=O)[C@H]1CCCCc2c1[nH]c1ccc(Cl)cc21` was tested, and the Potency was “inactive”. With `COC12CC3C(C(C)C1=CC(=O)O2)C(O)C(OC(C)=O)C1C(C)(C)C(OC(C)=O)CCC31C` (stereo not given) the Potency was “inactive”. For `CC(C)C(C#N)O[C@@H]1O[C@H](CO[C@@H]2OC[C@](O)(CO)[C@H]2O)[C@@H](O)[C@H](O)[C@H]1O` (stereo not given in full), the Potency was “inactive”. With `O=C(CCCCc1ccc2ccccc2c1)C(F)(F)F` the Potency was “inactive”. With `C[C@@H]1CCC2C(C)(C)[C@H](O)CC[C@]2(C)[C@@]12Cc1c(O)cc3c(c1O2)CN(CCO)C3=O` (stereo not given in full) the Potency was “inactive”. `C[C@@H]1C(=O)O[C@H]2CC34[C@H]5C[C@@H](C(C)(C)C)C36[C@@H](OC(=O)[C@@H]6O)OC4(C(=O)O5)[C@]21O` (stereo not given in full) was tested, and the Potency was “inactive”. In the case of `Cc1cc(O)c(C(C)C)cc1O[C@@H]1O[C@H](CO)[C@@H](O)[C@H](O)[C@H]1O`, the Potency is reported as “inactive”. `C=C1C[C@]23C[C@H]1CC[C@H]2[C@@]12C=C[C@H](O)[C@@](C)(C(=O)O1)[C@H]2[C@@H]3C(=O)O` was tested, and the Potency was “inactive”. `C=CC1(C)CC2=CCC3C(C)(C(=O)O)CCCC3(C)C2CC1OC(C)=O` (stereo not given) was tested, and the Potency was “inactive”. In the case of `O=c1ccn([C@@H]2O[C@H](CO)[C@@H](O)[C@H]2O)c(=O)[nH]1`, the Potency is reported as “inactive”.
